The values below come from PubChem BioAssay (Tox21).

Records with an inconclusive call do not appear. Activity calls are given as the source filed them. Unless noted, the call rests on the fitted dose curve.

Test [1] is described as follows: Nuclear factor erythroid 2-related factor 2/antioxidant responsive element (Nrf2/ARE) small molecule agonists: qHTS cell viability counter screen in human keratinocytes (AID 1919968; active means well fitted cell-killing curve with a large enough effect in the repeat runs; further: nearly all actives have a fitted effect of over 55% in size). In short, it runs like this: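 Fluorescence read-out from CellTiter-Fluor after 1 h at 37 C. Wells held HaCaT-derived ARE-luciferase reporter cells (1,500/well) treated 23 h with DMSO-dissolved compounds. Run in the same wells as the luciferase agonist read.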

Test [2] can be described thus: Nuclear factor erythroid 2-related factor 2/antioxidant responsive element (Nrf2/ARE) small molecule agonists: luciferase reporter gene qHTS assay in human keratinocytes (AID 1919969). Further: nearly all actives have a fitted effect of over 35% in size. Further: potency means the concentration at half of the fitted maximal effect.
The target in test [3] is Gonadotropin-releasing hormone receptor (Homo sapiens) (UniProt P30968). As to the kind of experiment: Human gonadotropin-releasing hormone receptor (GnRHR) small molecule agonists, calcium flux assay in GnRHR-HEK293 cells (AID 1920063). Further: nearly all actives have a fitted effect of over 35% in size. In short, it runs like this: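 Calcium-dye fluorescence, Ex/Em=480/540, recorded every 1 sec over 3 min after compound addition to GnRHR-HEK293 cells. Cells had been seeded 18 hours earlier and dye-loaded for 1 hour at 37 C. Fifteen concentrations, triplicates.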
Gonadotropin-releasing hormone receptor (Homo sapiens), sequence (P30968 whole entry, looked up): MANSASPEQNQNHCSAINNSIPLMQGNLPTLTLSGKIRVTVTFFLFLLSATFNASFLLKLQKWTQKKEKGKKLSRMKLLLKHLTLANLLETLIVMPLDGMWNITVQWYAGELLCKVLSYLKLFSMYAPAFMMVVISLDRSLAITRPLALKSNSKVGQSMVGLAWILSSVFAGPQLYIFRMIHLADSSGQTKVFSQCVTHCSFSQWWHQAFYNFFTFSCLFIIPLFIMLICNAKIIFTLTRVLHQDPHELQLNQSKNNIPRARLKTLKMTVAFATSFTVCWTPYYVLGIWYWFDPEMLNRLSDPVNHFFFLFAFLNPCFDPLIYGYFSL

Test [4] is described as follows: G protein-coupled receptor (GPCR) small molecule agonists, calcium flux assay: HEK293 wild type cell line counter screen (AID 1920065). The method in brief:
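Agonist mode; 18 h seeding at 37 C, 1 h dye load at 37 C; compounds pinned from DMSO, ATP as positive control; kinetic fluorescence 480/540 nm, 3 min, 1 s reads; 15 concentrations, triplicate.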

Test [5] in a line: p53 small molecule agonists, cell-based qHTS assay with human liver microsomes (AID 1963577).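 Further: p53 response element beta-lactamase reporter cells with liver microsomes plus NADPH.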 In short, it runs like this: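 HLM-supplemented p53RE-bla reporter assay: 16 h compound exposure at 37 C, microsomes and NADPH each 0.5 mg/mL final, read by fluorescence intensity.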
Test [6] is described as follows: p53 small molecule agonists, cell-based qHTS assay with rat liver microsomes (AID 1963578). The method in brief:
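Quantitative HTS of the Tox21 10K library: p53RE-bla cells, rat liver microsomes plus NADPH at 0.5 mg/mL final each, 16 h at 37 C, beta-lactamase fluorescence detection.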

A short description of test [7]: p53 small molecule agonists, cell-based qHTS assay with human liver microsomes: qHTS cell viability counter screen (AID 1963579). Further: nearly all actives have a fitted effect of over 45% in size. The method in brief:
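Viability of p53RE-bla cells is measured as CellTiter-Glo luminescence following a 16 h, 37 C incubation with compound, liver microsomes from human donors and NADPH.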

Test [8] is described as follows: p53 small molecule agonists, cell-based qHTS assay with rat liver microsomes: qHTS cell viability counter screen (AID 1963580). Further: nearly all actives have a fitted effect of over 45% in size. The method in brief: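 Rat liver microsome (0.5 mg/mL final) and NADPH (0.5 mg/mL final) co-incubation with compounds for 16 h at 37 C on HCT-116 p53RE-bla cells; cytotoxicity taken from intracellular ATP luminescence.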
Test [9] in a line: p53 small molecule agonists, cell-based qHTS assay: qHTS cell viability counter screen (AID 1963581). Further: nearly all actives have a fitted effect of over 45% in size. The method in brief: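 Cytotoxicity read-out: ATP-based luminescence (CellTiter-Glo, 30 min RT) measured in the same wells as the p53 reporter assay, HCT-116 p53RE-bla cells, 16 h compound exposure at 37 C.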
Test [10] in a line: p53 small molecule agonists, cell-based qHTS assay (AID 1963582; active means well fitted activation curve with a large enough effect in the signal ratio in the repeat runs, not every such curve was filed as active; the % refers to the signal ratio). The method in brief:
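Fluorescence intensity read-out of a beta-lactamase reporter under a p53 response element. Cells were exposed to DMSO-dissolved compounds for 16 h at 37 C, then developed with FRET substrate for 2 h at RT.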

Test [11] concerns the target 5-hydroxytryptamine receptor 2A (Homo sapiens) (UniProt P28223). As to the kind of experiment: 5-hydroxytryptamine receptor 2A (HTR2A) small molecule antagonists, cell-based qHTS assay (AID 1963586). Further: nearly all actives have a fitted effect of over 45% in size. In short, it runs like this:
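CHO cells stably expressing human HTR2A were plated for 18 h at 37 C, then loaded with calcium dye for 1 h. Compounds were preincubated 5 min at room temperature before DOI (4 nM solution) was added. Kinetic fluorescence was read for 3 min.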

Test [12] shares this target. As to the kind of experiment: 5-hydroxytryptamine receptor 2A (HTR2A) small molecule agonists, cell-based qHTS assay (AID 1963587). Further: nearly all actives have a fitted effect of over 30% in size. In short, it runs like this:
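Kinetic calcium-flux fluorescence (2 min, 1 sec intervals) after compound addition in agonist mode. HTR2A-CHO cells were cultured 18 h, then dye-loaded 1 h at 37 C.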

Test [13] addresses Muscarinic acetylcholine receptor M1 (Homo sapiens) (UniProt P11229). Nature of the test: Cholinergic receptor muscarinic 1 (CHRM1) small molecule agonists, cell-based qHTS assay (AID 1963589). Further: nearly all actives have a fitted effect of over 35% in size. The method in brief:
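Calcium flux read-out: kinetic fluorescence at 1 sec intervals after pin-tool compound addition to dye-loaded CHRM1-CHO cells (human M1). Agonist mode; 15 concentrations tested in triplicate independent runs.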

Test [14] in a line: cAMP Responsive Elements (CRE) small molecule agonists, cell-based qHTS assay (AID 1963590). In short, it runs like this: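 Beta-lactamase reporter readout: LiveBLAzer B/G FRET substrate, 2 h at room temperature, added after 3 h compound treatment of CRE-bla HEK 293T cells at 37 C/5% CO2.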
A short description of test [15]: cAMP Responsive Elements (CRE) small molecule antagonists, cell-based qHTS assay (AID 1963591; active means well fitted inhibition curve with a large enough effect in the signal ratio in the repeat runs, not every such curve was filed as active; the % refers to the signal ratio). The method in brief:
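HEK293T CRE-bla; 18 h preincubation; compound pin-transfer; NKH477 0.25 uM final, 3 h, 37 C; LiveBLAzer FRET substrate 2 h RT.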

The target in test [16] is Beta-2 adrenergic receptor (Homo sapiens) (UniProt P07550). As to the kind of experiment: Adrenergic beta2 receptor (ADRB2) small molecule antagonists, cell-based qHTS assay (AID 1963592). Further: series mostly up to about 92 µM; nearly all actives have a fitted effect of over 50% in size. In short, it runs like this: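 Assay format: CHO-ADRB2 cells, 18-20hr seeding at 37C/5% CO2, then compound plus 1nM isoproterenol agonist mix for 0.5hr RT. Homogeneous time-resolved fluorescence cAMP detection after 1hr, expressed as 665/615 nm ratio.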
Beta-2 adrenergic receptor (Homo sapiens), sequence (P07550 whole entry, looked up): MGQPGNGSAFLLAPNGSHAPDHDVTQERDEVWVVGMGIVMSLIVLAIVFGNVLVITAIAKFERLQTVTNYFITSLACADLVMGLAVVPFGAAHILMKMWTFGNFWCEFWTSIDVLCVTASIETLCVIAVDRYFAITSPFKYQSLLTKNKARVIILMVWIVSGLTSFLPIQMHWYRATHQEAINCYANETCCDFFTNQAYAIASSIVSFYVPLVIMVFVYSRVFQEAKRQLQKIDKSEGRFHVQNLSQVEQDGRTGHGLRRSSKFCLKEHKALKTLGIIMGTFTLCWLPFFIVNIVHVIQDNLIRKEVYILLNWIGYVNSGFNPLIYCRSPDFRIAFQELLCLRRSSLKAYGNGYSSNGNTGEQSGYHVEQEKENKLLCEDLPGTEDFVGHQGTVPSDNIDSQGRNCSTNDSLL

Test [17] has as its target D(2) dopamine receptor (Homo sapiens) (UniProt P14416). Nature of the test: Dopamine D2 receptor (DRD2) small molecule agonists, cell-based qHTS assay (AID 1963594). Further: nearly all actives have a fitted effect of over 35% in size. In short, it runs like this: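 cAMP accumulation in DRD2-HEK293 cells measured by HTRF after 1 h detection; compounds added 10 min before NKH477 (200nM […]) forskolin-analogue stimulation, 30 min at room temperature, with Ro20-1724 present at 0.1 mM final.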

For test [18] the target is unchanged. As to the kind of experiment: Dopamine D2 receptor (DRD2) small molecule antagonists, cell-based qHTS assay (AID 1963595; active means well fitted inhibition curve with a large enough effect in the signal ratio in the repeat runs, with a control signal flat; the % refers to the signal ratio). In short, it runs like this:
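DRD2-HEK293; 0.1 mM Ro20-1724; cpd 10 min RT; NKH477 200 nM + quinpirole 12 nM, 30 min RT; HTRF cAMP (cAMP-d2/anti-cAMP cryptate), 665/620 nm ratio after 1 h.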

Test [19] addresses Muscarinic acetylcholine receptor M1 (Homo sapiens) (UniProt P11229). As to the kind of experiment: Cholinergic receptor muscarinic 1 (CHRM1) small molecule antagonists, cell-based qHTS assay (AID 1963588). Further: nearly all actives have a fitted effect of over 40% in size. In short, it runs like this:
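Compounds were tested at 15 concentrations in three independent runs. Dye-loaded CHRM1-CHO cells were exposed 5 min at room temperature before stimulation by acetylcholine added at 50nM. Intracellular calcium was read kinetically on FDSS for 3 min.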

5-hydroxytryptamine receptor 2A (Homo sapiens), sequence (P28223 whole entry, looked up): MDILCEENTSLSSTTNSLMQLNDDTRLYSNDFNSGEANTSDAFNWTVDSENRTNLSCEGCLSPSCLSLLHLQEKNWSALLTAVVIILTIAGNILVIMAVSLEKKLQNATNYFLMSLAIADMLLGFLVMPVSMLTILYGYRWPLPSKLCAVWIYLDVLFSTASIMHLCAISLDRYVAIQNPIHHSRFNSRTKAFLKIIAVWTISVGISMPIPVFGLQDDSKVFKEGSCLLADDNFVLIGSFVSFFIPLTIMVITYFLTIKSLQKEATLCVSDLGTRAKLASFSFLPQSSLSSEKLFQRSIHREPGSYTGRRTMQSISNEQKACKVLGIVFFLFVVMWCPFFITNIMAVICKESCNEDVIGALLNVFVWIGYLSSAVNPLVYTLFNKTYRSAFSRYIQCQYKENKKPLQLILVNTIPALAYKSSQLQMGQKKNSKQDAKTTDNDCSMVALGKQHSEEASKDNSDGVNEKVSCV
Muscarinic acetylcholine receptor M1 (Homo sapiens), sequence (P11229 whole entry, looked up): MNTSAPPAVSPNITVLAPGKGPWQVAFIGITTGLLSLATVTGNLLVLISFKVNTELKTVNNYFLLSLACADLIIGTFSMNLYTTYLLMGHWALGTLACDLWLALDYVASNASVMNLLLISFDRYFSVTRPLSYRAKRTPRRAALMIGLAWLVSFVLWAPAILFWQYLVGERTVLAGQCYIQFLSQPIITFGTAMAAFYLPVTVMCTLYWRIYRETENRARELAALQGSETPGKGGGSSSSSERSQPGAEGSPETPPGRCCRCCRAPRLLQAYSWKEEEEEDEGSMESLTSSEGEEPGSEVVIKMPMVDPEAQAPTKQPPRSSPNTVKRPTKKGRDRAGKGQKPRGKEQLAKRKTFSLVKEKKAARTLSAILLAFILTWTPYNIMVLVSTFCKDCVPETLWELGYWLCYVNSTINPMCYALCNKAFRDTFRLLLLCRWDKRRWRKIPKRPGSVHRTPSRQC
D(2) dopamine receptor (Homo sapiens), sequence (P14416 whole entry, looked up): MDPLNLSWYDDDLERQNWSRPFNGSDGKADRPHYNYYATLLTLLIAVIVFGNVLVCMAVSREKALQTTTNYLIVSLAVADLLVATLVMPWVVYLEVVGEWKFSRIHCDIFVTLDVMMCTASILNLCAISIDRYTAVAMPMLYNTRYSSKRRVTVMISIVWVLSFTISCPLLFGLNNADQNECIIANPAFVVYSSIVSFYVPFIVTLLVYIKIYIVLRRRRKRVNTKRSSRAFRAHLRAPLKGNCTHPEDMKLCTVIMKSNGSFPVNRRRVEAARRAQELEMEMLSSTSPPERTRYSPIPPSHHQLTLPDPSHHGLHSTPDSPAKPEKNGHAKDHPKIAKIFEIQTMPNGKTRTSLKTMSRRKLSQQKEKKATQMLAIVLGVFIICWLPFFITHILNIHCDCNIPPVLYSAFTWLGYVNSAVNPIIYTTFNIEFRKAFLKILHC

For `Nc1cc(C(=O)O)c(O)c(S(=O)(=O)O)c1`, the Potency result in test [1], in test [2], in [3], in [5], in test [6] and in test [7] was “inactive” in each case. The Potency entry in [8], in test [9], in test [10], in test [11], in [12] and in [13] was “inactive” throughout. The Potency result in [14], in test [15], in test [16], in test [17] and in test [18] was “inactive” throughout. Moreover, the result in test [4] was inactive.
For `C/C=C/C=C/COC(=O)C(C)C`, the Potency entry in test [1], in test [3], in test [5], in test [6], in test [7] and in test [8] was “inactive” throughout. Moreover, the Potency entry in [9], in test [10], in test [11], in test [12], in test [19] and in test [13] was “inactive” each time. Also, the Potency entry in test [16], in test [17] and in test [18] was “inactive” in each case. For the same molecule, in [2], the Potency was 68.6 µM (active). Further, the result in test [4] was inactive.
As to `O=C1c2ccccc2C(=O)C1c1ccccc1`, the Potency entry in test [1], in test [2], in test [3], in test [5], in [6] and in test [7] was “inactive” throughout. Also, the Potency result in test [8], in test [9], in [10], in test [14], in [15] and in test [16] was “inactive” throughout. Besides, the Potency result in [17] was “inactive”. Besides, in test [4], the outcome was inactive.
Regarding `CCOC(=O)C(O)c1ccccc1` (stereo not given), the Potency entry in test [1], in test [2], in test [3], in [5], in test [6] and in [7] was “inactive” throughout. Besides, the Potency entry in test [8], in test [9], in test [10], in [11], in test [19] and in [14] was “inactive” in each case. In addition, the Potency result in [15], in test [16], in test [17] and in test [18] was “inactive” each time. Moreover, the result in [4] was inactive.
Take `COc1ccc2c(c1)c(CC(=O)OCC(=O)O)c(C)n2C(=O)c1ccc(Cl)cc1`: the Potency result in test [1], in test [2], in [3], in [5], in [6] and in test [7] was “inactive” throughout. Moreover, the Potency result in test [8], in [9], in [16], in test [17] and in test [18] was “inactive” each time. Also, the outcome in [4] was inactive.
As to `CC(=O)c1c(C)cc(C(C)(C)C)cc1C`, the Potency result in test [1], in [2], in test [3], in test [5], in test [6] and in [7] was “inactive” each time. Further, the Potency result in test [8], in [9], in test [10], in [11], in [19] and in [13] was “inactive” throughout. In addition, the Potency entry in [14], in test [15], in [16], in test [17] and in [18] was “inactive” in each case. Also, the outcome in test [4] was inactive.
On to `CCCCCCCCCCC(=O)O`, for which the Potency entry in test [1], in [2], in [3], in test [5], in test [6] and in [7] was “inactive” in each case. Also, the Potency result in test [8], in [9], in [11], in [12], in [19] and in test [15] was “inactive” throughout. Besides, the Potency result in test [16] and in [17] was “inactive” each time. In addition, the result in test [4] was inactive.
For `COc1ccc(-c2cc(C(F)F)nn2-c2ccc(S(N)(=O)=O)cc2)cc1F`, the Potency entry in test [1], in test [2], in [3], in test [5], in test [6] and in test [7] was “inactive” throughout. In addition, the Potency entry in test [8], in test [9], in test [10], in [12], in test [13] and in test [17] was “inactive” in each case. Further, in test [18], the Potency entry is “inactive”. Moreover, in test [4], the outcome was inactive.
